The results in this text go back to PubChem BioAssay AID1259309 (ICCB-Longwood Screening Facility, Harvard Medical School, 2017).

Values joined by “and” are separate entries in the source; they are usually repeats but may differ in a detail not shown here. Identical values can stand only once. Out of some 330,000 compounds screened, about 1,800 (0.55%) were called active. Only a selection was taken, and actives are over-represented in it overall. Values without a mark were called inactive. Rule as the data show it: active = growth inhibition above about 68%; inactive = the rest.

The assay in a line: growth inhibition of ugtP-null S. aureus, primary screen, RN4220 ugtP deletion, OD600 (AID 1259309).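 Also: plate controls were untreated wells for no effect and antibiotic for full effect.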 To be noted: 16 h, stronger effect = higher value.
Turning to `COc1ccc(-c2csc3ncnc(N4CCN(S(=O)(=O)c5ccccc5C#N)CC4)c23)cc1`, the growth inhibition was 95.8% (active).

For `Cc1c(CCOC(=O)CC23CC4CC(CC(C)(C4)C2)C3)sc[n+]1Cc1ccc([N+](=O)[O-])cc1`, the growth inhibition is 101% (active) and 100% (active).

As for `CCOc1ccc(C=NNc2cc(N3CCOCC3)nc(C)n2)c(O)c1`, the growth inhibition is 1.85%.

In the case of `COC(=O)CC1c2cc(C(F)(F)F)ccc2S(=O)(=O)N1Cc1ccccc1OC` (stereo not given), the growth inhibition was 4.2%.

Regarding `CON=CCC(=O)c1cnc(-c2ccc(Cl)cc2)s1`, the growth inhibition is 87.5% (active).

For `Cc1ccsc1C=NNC(=O)c1ccncc1`, the growth inhibition is -0.727%.

On to `CC[C@@]12C(=O)N(c3ccccc3)C(=O)N1C(c1cccc(C)c1)C1C(=O)N(Cc3ccccc3)C(=O)C12` (stereo not given in full), for which the growth inhibition was 3.88%.

For `COc1ccc(C=NNC(=O)CCc2n[nH]c(=O)[nH]c2=O)cc1OC`, the growth inhibition was -0.0548%.

As to `O=C(Nc1ccc2ccccc2c1)Nc1ccc2snnc2c1`, the growth inhibition is 94.2% (active).

In the case of `O=C(NC1CC(=NO)c2cc3c(cc21)OCO3)C(F)(F)F` (stereo not given), the growth inhibition was 3.72%.

In the case of `Cc1cc(C)nc(N=C(N)Nc2ccc(SC(F)F)cc2)n1`, the growth inhibition was 20%.

For `S=c1[nH]nc(-c2cccc(Cl)c2)n1N=Cc1ccc(-c2ccccc2Br)o1`, the growth inhibition was 27.2%.

On to `CC1CN(C(C)CO)C(=O)c2cc(NS(=O)(=O)c3ccccc3)ccc2OC1CN(C)C(=O)Nc1ccc2c(c1)OCO2` (stereo not given), for which the growth inhibition is 1.83%.

As for `CC(C)C(=O)NC(=S)Nc1ccccc1F`, the growth inhibition was 14.2%.

Turning to `COC(=O)c1ccc(C23CC4(C2)C(CN(Cc2cccnc2)C4c2ccccc2)C3c2ccc(Cl)nc2)cc1` (stereo not given), the growth inhibition is 8.61%.

Consider `O=[N+]([O-])c1c(NCCO)cc(Sc2nc3ccccc3s2)c2nonc12`, for which the growth inhibition is 99.9% (active).

As for `O=C(Nc1ccccc1)Oc1cccc2cccnc12`, the growth inhibition is 99.7% (active).

Regarding `CC1CN(C(=S)Nc2ccccc2F)CC(C)O1` (stereo not given), the growth inhibition is 2.47%.

On to `O=C(NCc1ccc2c(c1)OCO2)c1c(-c2ccsc2)sc2ccccc12`, for which the growth inhibition was 13.5%.

For `COc1ccc(C=NNc2nn3cnnc3c3ccccc23)cc1`, the growth inhibition is 12.2%.

For the compound `Cc1ccccc1C(=O)ON=C(N)c1ccncc1`, the growth inhibition was 6.35%.

For `CC1(C)c2[nH]c3ccccc3c2CC2C(=O)N(Cc3ccccc3F)C(=O)N21` (stereo not given), the growth inhibition is 2.24% and -4.9%.

As for `CCCCCCCCCCCCN1CC(=CC(=O)OCC)c2cc(C(F)(F)F)ccc2S1(=O)=O`, the growth inhibition was 2.79%.

Regarding `COc1ccc(CC(=O)NCC(=O)NN=Cc2ccc(C)o2)cc1`, the growth inhibition is 8.44%.

On to `CN1CCN(c2nc(Nc3ccc(O)cc3)nc3ccccc23)CC1`, for which the growth inhibition was -7.09%.
